HP1b binding inh – HP1-beta chromodomain-methylated histone interaction inhibition; P83916; actives 0.56% (n = 390,000); Potency, µM (top dose mostly 114 µM), usual class: inhibitors; AlphaScreen HP1-beta / biotin-H3K9me3 peptide binding; AID 540317; further: nearly all actives have a fitted effect of over 70% in size
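HP1-beta protein (50 nM final) preincubated 30 min at room temperature with biotinylated H3(1-18)K9me3 peptide (50 nM) in PBS pH 7.4, 0.01% Tween-20, then compound added for 30 min. AlphaScreen streptavidin donor/nickel chelate acceptor beads (10 ug/mL final), 30 min dark, luminescence read.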
JMJD2A Tudor inh – inhibitors of human JMJD2A Tudor domain; actives 4.4% (n = 390,000); Potency, µM (doses to about 114 µM), actives largely listed as inhibitors; AlphaScreen JMJD2A-Tudor / H3K4me3 peptide binding; O75164; further: nearly all actives have a fitted effect of over 50% in size
G9a inh – blocks human histone lysine methyltransferase G9a. Q96KQ7. G9a H3K9 monomethylation, AlphaScreen, 2 h. Potency, µM (top dose mostly 102 µM), actives largely listed as inhibitors. actives 8.8% (n = 350,000); further: nearly all actives have a fitted effect of over 75% in size
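AlphaScreen detection with an anti-monomethyl H3K9 antibody quantified product after a 2 h room-temperature reaction containing 500 nM biotinylated H3K9 peptide, 20 µM SAM and 20 nM enzyme, which had been preincubated 15 min with compound.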
BAZ2B block – BAZ2B (human) inhibition; Q9UIF8; AlphaScreen BAZ2B-H3K14Ac peptide displacement; Potency, µM (top dose mostly 114 µM), actives largely listed as inhibitors; actives 4.4% (n = 360,000); AID 504333; further: nearly all actives have a fitted effect of over 60% in size
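Complex of BAZ2B and biotin-H3K14Ac (50 nM apiece) forms over 30 min at RT, then faces library compounds up to 110 uM for another 30 min; AlphaScreen beads added, 20 min dark incubation, luminescence read.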
CtBP-E1A blk – blocks the CtBP interaction with E1A; AlphaScreen GST-E1A/His-CtBP binding, 1536-well; stronger effect = lower value; activity change, % (concentration not given with the values); actives 0.49% (n = 340,000); AID 651724; in the data active means activity change below about -65%; inconclusive means mostly about -30% to -63%
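Protein mix (5X: 125 nM each GST-E1A, His-CtBP) was incubated with pinned compound 2 h at 37 deg C in dark, in 50 mM Tris pH 8.0 buffer with 300 mM NaCl. Glutathione donor and nickel acceptor beads followed; AlphaScreen signal read after 1 h.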
Six1-Eya2 blk – blocks human Six1 binding to Eya2; Q15475+O00167; AlphaScreen GST-Six1/His-Eya2 binding, biochemical; stronger effect = lower value; activity change, % (no concentration beside the values); actives 0.56% (n = 360,000); in the data active means activity change below about -65%; inconclusive means mostly about -30% to -63%
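Homogeneous AlphaScreen proximity assay pairing GST-Six1 with His-tagged Eya2 (added as 5X mix: 250 nM and 500 nM) in 50 mM Tris pH 8.0, 300 mM NaCl, 1 mM TCEP. Glutathione donor and nickel acceptor beads; 1 h, 37 °C, dark.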
Each line names hits and unclear results; the compound was inactive in the other large screens. Hits are enriched below; roughly 10% of the tested compounds scored in any of these assays. Unless noted, the call rests on the fitted dose curve; in most records, active means well fitted inhibition curve with a large enough effect; inconclusive means small, poorly fitted or top-dose-only effect; inactive means no such curve, though single readings can be large or run the other way.

O=C(C(Cl)c1ccccc1)N1CCOCC1 (stereo not given)	G9a inh 22µM
COc1ccc(C2=NC(=O)/C(=C\c3cc(OC)c(OC)c(OC)c3)O2)cc1	none
CCC(=O)NC(=S)NNC(=O)COc1ccc(Br)cc1	G9a inh 8.9µM
CC(=O)C1=C(O)C(=O)N(c2ccc(Br)cn2)C1c1ccc(F)cc1 (stereo not given)	JMJD2A Tudor inh 1.12µM, BAZ2B block 56.2µM (no result: G9a inh)
O=C1CCN(S(=O)(=O)c2ccccc2)N1	G9a inh 11.2µM
O=C(Nc1nnc(C2CCCCC2)s1)C1CC(=O)N(c2ccc(F)cc2)C1 (stereo not given)	none
O=C(CCO)c1ccc(O)cc1	HP1b binding inh inconclusive, JMJD2A Tudor inh 20µM, G9a inh inconclusive, BAZ2B block 12.6µM, Six1-Eya2 blk inconclusive
O=C(NCCCN1CCOCC1)c1cccc(NC(=O)c2ccccc2)c1	none (no result: G9a inh, BAZ2B block)
O=C(O)c1ccc(/C=C2\CCCc3c2nc2ccccc2c3C(=O)O)cc1	G9a inh inconclusive

Source: PubChem BioAssay (National Center for Advancing Translational Sciences (NCATS))
